Assay [1] can be described thus: binders of probe aFSTL3 on microarray, primary screen, stem cell growth factor project, biochemical, small-molecule microarray, fluorescence 635/667 (AID 1064).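 Note: measures binding of the biotinylated anti-FSTL3 antibody to printed compounds.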 As to conditions: higher = more signal.
The nature of assay [2]: binders from COS7 lysate, DM2A8 probe, primary screen, torsin A project, cell lysate, small-molecule microarray, fluorescence 635/667 (AID 1065). As to conditions: higher = more signal, COS7 lysate expressing mutant human TOR1A.
The nature of assay [3]: binders of probe aFGF2 on microarray, primary screen, stem cell growth factor project, biochemical, small-molecule microarray, fluorescence 635/667 (AID 1067).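 Note: measures binding of biotinylated aFGF2 protein to printed compounds on slides; z-score merges feature fluorescence and signal-to-noise across triplicate slides.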 As to conditions: higher = more signal.
Assay [4] can be described thus: binders of probe aFGF10 on microarray, primary screen, stem cell growth factor project, biochemical, small-molecule microarray, fluorescence 635/667 (AID 1071).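 Note: score merges 667 nm spot intensity and signal to noise from triplicate slides.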 As to conditions: higher = more signal.
The target of assay [5] is Neurogenic locus notch homolog protein 2 (Homo sapiens) (UniProt Q04721). The assay can be described thus: Notch2 binders on small-molecule microarrays, primary screen, biochemical, small-molecule microarray, 635 nm fluorescence, stem cell growth factors (AID 1073). As to conditions: Notch2 binding, higher = more signal.
Assay [6] deals with Pro-neuregulin-1, membrane-bound isoform (Homo sapiens) (UniProt Q02297). Nature of the assay: NRG1 binders on small-molecule microarrays, primary screen, psychiatric disease protein project, biochemical, small-molecule microarray, fluorescence 635/667 (AID 1075).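 Note: score combines 667 nm spot fluorescence with signal to noise.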 As to conditions: NRG1 binding, 635 nm fluorescence, higher = more signal.
Assay [7] has as its system Neuregulin-1 EGF-like domain. The assay can be described thus: binders of neuregulin-1 EGF-like domain, primary screen, biochemical, small-molecule microarray, 635 nm fluorescence (AID 1081).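 Note: binding of the protein to compounds printed on small-molecule microarray slides.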 As to conditions: small-molecule microarray binding, higher = more signal.
Assay [8] is described as follows: FRG1 promoter luciferase signal modulators, primary screen, FRG1 inhibition for FSHD, cell-based, C2C12 myotubes, firefly/Renilla luciferase, luminescence (AID 1084). As to conditions: higher = more signal, called active from +8 up or from −8 down.
Assay [9] in a line: binders of probe aFST on microarray, primary screen, stem cell growth factor project, biochemical, small-molecule microarray, fluorescence 635/667 (AID 1086).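 Note: score merges 667 nm fluorescence with signal-to-noise of each printed compound spot.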 As to conditions: higher = more signal.
Assay [10] in a line: binders of probe aHhip on microarray, primary screen, stem cell growth factor project, biochemical, small-molecule microarray, fluorescence 635/667 (AID 1087).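 Note: score merges spot fluorescence at 667nm with spot signal to noise ratio.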 As to conditions: higher = more signal.
The test system of assay [11] is PRMT1 (protein arginine N-methyltransferase 1). The assay can be described thus: PRMT1 binders on small-molecule microarrays, primary screen, biochemical, small-molecule microarray, 635 nm fluorescence (AID 1088).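 Note: binding of Prmt1 protein to compounds spotted on small-molecule microarray slides.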 As to conditions: small-molecule microarray binding, higher = more signal.
Assay [12] is described as follows: yeast growth modulation, basal conditions, primary screen, YJM789 clinical isolate, OD600, 24 h (AID 1089).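 Note: growth of clinical yeast isolate S. cerevisiae YJM 789 seeded 1000 cells per well; test concentration not given here.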 As to conditions: S. cerevisiae YJM789 growth, higher = more signal, called active from +8 up or from −8 down.
Assay [13] can be described thus: fission yeast growth modulation, primary screen, strain 972, OD600, 24 h, no modulator (AID 1090).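 Note: basal condition with compound alone and no growth modifier present; test concentration not given here.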 As to conditions: S. pombe 972 growth, higher = more signal, called active from +8 up or from −8 down.
Assay [14] can be described thus: S. cerevisiae growth modulation with rapamycin, primary screen, strain BY4716, OD600, 96 h (AID 1091). Note: test concentration not given here. As to conditions: higher = more signal, called active from +8 up or from −8 down.
In assay [15] the target is Torsin-1A-interacting protein 2 (Homo sapiens) (UniProt Q8NFQ8). The assay can be described thus: LULL1 binders on small-molecule microarray, primary screen, cell lysate, human LULL1 lysate, 635/667 nm fluorescence (AID 1092).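 Note: probe is lysate of COS7 cells overexpressing human LULL1; score merges per-feature 667 nm fluorescence with signal-to-noise.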 As to conditions: hLULL1 lysate binding, 635 nm fluorescence, higher = more signal.
Assay [16] in a line: E. coli growth modulation, two-sided OD650, primary screen, E. coli filamentation project, strain DRC41, 24 h (AID 1093).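 Note: MC1000 strain lacking acrAB efflux and sulA so SOS filamentation is blocked; test concentration not given here.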 As to conditions: OD650, 24 h, higher = more signal, called active from +8 up or from −8 down.
A short description of assay [17]: small-molecule microarray binders of probe aLefty2, primary screen, biochemical, biotinylated probe, 635/667 nm fluorescence (AID 1094).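 Note: score merges spot fluorescence near 667 nm with spot signal-to-noise ratio.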 As to conditions: higher = more signal.
In assay [18] the test system is Noggin (protein binding on small-molecule microarray). Nature of the assay: Noggin binders on small-molecule microarray, primary screen, biochemical, 635/667 nm fluorescence (AID 1095).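 Note: score merges 667 nm feature fluorescence with signal to noise over triplicate slides.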 As to conditions: 635 nm fluorescence, higher = more signal.
In assay [19] the target is Neurogenic locus notch homolog protein 3 (Homo sapiens) (UniProt Q9UM47). The assay can be described thus: NOTCH3 binders on small-molecule microarray, primary screen, biochemical, 635/667 nm fluorescence (AID 1096). As to conditions: NOTCH3 binding, 635 nm fluorescence, higher = more signal.
A short description of assay [20]: small-molecule microarray binders of probe aEGFR, primary screen, biochemical, biotinylated probe, 635/667 nm fluorescence (AID 1097).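 Note: probe is a biotinylated anti-EGFR antibody binding compounds printed on slides; score combines fluorescence near 667 nm and signal to noise of each spot.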 As to conditions: higher = more signal.

The source made the active and inactive calls.

Sequence of Torsin-1A-interacting protein 2 (Homo sapiens) (Q8NFQ8 whole entry, looked up): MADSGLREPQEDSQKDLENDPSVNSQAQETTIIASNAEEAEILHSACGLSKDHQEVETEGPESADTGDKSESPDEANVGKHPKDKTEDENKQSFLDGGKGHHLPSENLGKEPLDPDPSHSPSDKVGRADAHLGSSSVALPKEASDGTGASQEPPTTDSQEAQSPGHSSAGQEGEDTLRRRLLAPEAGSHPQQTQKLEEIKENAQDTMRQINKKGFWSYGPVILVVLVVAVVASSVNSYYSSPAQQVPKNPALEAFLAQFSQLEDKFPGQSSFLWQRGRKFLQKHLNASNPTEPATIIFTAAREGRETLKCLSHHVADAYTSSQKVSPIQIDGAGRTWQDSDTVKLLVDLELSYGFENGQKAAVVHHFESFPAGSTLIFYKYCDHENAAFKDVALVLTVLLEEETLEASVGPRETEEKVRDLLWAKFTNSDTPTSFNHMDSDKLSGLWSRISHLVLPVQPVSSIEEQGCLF
Sequence of Pro-neuregulin-1, membrane-bound isoform (Homo sapiens) (Q02297 whole entry, looked up, the tested form may be a part, canonical isoform): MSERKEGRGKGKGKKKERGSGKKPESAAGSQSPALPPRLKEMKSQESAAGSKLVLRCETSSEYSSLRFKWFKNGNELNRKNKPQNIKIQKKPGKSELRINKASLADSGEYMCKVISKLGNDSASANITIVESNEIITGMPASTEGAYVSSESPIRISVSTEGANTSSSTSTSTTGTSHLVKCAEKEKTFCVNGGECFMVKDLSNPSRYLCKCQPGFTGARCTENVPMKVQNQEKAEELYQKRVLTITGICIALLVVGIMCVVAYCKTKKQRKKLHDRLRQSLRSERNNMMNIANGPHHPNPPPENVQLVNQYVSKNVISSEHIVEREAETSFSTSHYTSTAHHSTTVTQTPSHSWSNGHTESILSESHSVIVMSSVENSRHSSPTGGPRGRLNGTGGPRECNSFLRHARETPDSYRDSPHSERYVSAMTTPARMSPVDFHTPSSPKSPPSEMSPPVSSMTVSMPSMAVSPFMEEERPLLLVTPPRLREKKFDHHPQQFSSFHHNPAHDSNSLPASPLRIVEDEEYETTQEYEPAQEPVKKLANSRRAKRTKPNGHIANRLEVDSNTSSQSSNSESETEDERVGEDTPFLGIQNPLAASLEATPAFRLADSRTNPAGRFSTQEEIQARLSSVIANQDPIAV
Sequence of Neurogenic locus notch homolog protein 3 (Homo sapiens) (Q9UM47 whole entry, looked up): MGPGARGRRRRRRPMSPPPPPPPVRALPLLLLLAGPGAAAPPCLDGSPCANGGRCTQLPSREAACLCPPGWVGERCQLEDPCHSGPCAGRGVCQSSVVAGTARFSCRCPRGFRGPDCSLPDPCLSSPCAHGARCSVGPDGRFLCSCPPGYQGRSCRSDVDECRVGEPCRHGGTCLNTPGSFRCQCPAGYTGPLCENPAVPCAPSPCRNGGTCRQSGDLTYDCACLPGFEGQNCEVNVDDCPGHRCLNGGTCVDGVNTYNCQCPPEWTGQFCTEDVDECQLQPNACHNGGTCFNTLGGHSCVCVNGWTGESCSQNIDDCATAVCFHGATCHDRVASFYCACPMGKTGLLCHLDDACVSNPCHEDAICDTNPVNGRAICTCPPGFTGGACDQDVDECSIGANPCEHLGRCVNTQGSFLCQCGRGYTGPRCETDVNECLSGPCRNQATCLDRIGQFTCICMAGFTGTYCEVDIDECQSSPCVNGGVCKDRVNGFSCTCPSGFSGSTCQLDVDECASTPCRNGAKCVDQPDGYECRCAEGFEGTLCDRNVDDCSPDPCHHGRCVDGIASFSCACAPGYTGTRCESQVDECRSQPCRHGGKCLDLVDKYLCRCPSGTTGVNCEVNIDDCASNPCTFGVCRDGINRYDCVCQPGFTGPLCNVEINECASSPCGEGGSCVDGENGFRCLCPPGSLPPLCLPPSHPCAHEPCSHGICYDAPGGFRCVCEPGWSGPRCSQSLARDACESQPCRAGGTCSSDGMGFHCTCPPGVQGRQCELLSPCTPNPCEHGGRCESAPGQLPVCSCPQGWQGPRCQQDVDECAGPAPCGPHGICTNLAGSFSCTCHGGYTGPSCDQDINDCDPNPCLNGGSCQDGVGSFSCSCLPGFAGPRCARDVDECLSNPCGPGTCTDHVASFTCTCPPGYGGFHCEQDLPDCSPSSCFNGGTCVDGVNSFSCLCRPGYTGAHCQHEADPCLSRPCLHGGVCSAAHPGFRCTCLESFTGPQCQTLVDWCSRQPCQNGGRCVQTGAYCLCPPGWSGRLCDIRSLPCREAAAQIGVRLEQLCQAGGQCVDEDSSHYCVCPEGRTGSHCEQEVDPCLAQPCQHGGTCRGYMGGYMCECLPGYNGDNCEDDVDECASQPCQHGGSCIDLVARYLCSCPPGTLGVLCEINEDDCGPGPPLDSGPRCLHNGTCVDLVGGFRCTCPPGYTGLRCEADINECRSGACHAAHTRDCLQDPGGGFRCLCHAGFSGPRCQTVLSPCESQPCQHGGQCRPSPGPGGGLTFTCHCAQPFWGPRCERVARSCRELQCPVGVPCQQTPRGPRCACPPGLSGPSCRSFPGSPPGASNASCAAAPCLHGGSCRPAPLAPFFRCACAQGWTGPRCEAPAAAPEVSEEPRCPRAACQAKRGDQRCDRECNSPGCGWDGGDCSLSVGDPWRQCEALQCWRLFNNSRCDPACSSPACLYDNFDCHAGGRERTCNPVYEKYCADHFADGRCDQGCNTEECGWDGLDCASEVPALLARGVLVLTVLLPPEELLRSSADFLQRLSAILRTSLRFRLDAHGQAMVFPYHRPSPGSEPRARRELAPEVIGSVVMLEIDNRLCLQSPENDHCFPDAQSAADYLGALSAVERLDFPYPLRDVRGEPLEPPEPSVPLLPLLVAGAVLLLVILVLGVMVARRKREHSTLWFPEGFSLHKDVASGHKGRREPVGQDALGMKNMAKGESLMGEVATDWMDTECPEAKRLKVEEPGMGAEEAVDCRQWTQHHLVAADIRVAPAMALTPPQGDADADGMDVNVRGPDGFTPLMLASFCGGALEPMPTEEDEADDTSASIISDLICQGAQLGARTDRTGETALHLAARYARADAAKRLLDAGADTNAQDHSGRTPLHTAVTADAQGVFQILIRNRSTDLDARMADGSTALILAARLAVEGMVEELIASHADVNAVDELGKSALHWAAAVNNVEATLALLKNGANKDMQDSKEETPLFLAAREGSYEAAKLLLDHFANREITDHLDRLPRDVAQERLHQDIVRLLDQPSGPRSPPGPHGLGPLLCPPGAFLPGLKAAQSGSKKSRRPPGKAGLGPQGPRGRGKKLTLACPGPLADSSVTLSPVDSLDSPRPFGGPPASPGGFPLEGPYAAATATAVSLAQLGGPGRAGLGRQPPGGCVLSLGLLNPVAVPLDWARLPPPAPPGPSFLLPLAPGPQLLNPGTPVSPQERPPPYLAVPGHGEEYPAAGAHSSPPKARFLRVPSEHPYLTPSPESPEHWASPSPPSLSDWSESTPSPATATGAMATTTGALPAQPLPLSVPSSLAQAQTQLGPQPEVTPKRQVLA

In the case of `O=C1C2C=CC(C(O)c3ccco3)N(Nc3ccccc3F)C2C(=O)N1c1ccccc1` (stereo not given), the composite z-score in [1] is -0.111; in assay [2], -0.501; in assay [3], 0.134; in assay [4], 0.458; in assay [5], 1.02; in [6], 1.32. Further, the composite z-score was 0.894 in [7]; 0.931 in assay [9]; -0.173 in [10]; -0.281 in assay [11]; 2.46 in assay [15]; 0.0686 in [17]. The composite z-score is -0.221 in assay [18], 0.569 in assay [19] and -0.0435 in assay [20]. Moreover, the z-score in assay [8] was 0.793 (inactive); in [12], 0.252 (inactive); in [13], 0.512 (inactive); in assay [14], -0.119 (inactive); in [16], -1.47 (inactive).

Regarding `CC(C)N1C(=O)c2ccccc2[C@@H](C(=O)NCCN2CCOCC2)[C@@H]1c1ccc(CO)cc1`, the composite z-score in [1] was 0.197; in [2], -0.831; in [3], -0.22; in assay [4] it was -1.54; in [5] it was -1.61; in assay [6], 1.12. In addition, the composite z-score is 1.28 in assay [7]; -0.727 in [9]; -0.284 in assay [10]; -1.01 in assay [11]; 0.518 in assay [15]; -0.0613 in [17]. The values for the composite z-score in assay [18], in assay [19] and in assay [20] were -0.465, -0.616 and -0.212, respectively. Besides, the z-score is -0.571 (inactive) in [8]; 0.696 (inactive) in assay [12]; 0.098 (inactive) in assay [13]; 0.673 (inactive) in assay [14]; -0.589 (inactive) in assay [16].

`COC(=O)C1=CC(CCCO)=CC(c2cccs2)N(C)C=C1C(=O)OC` (stereo not given): the composite z-score was 0.0256 in assay [1]; -0.106 in assay [2]; -0.0737 in assay [3]; -0.379 in assay [4]; -0.324 in [5]; 1.08 in [6]. Moreover, the composite z-score is 1.33 in [7]; -0.0824 in [9]; -0.0994 in assay [10]; 0.0782 in assay [11]; 1.6 in [15]; 0.0099 in assay [17]. The composite z-score is -0.561 in assay [18], 0.275 in assay [19] and -0.0034 in assay [20]. Besides, the z-score in [8] is -0.656 (inactive); in assay [12], 0.112 (inactive); in assay [13], 0.009 (inactive); in [14], 0.241 (inactive); in [16], 0.39 (inactive).

On to `CCOC(=O)C[C@H]1[C@H](OC(=O)c2cc3ccccc3oc2=O)[C@@H](NC(=O)c2ccc3ccccc3n2)c2cc(OCCCO)ccc2N1C(=O)Cc1ccc(OC)cc1`, for which the composite z-score in assay [1] was -0.446; in [2], 0.522; in assay [3], -0.0107; in assay [4], 0.302; in [5], 0.958; in assay [6] it was 1.03. Besides, the composite z-score was 0.946 in assay [7]; 0.24 in assay [9]; -0.201 in assay [10]; 1.45 in assay [11]; 1.33 in [15]; -0.0391 in [17]. The composite z-score in assay [18] was 0.638; in assay [19] it was 1.16; in assay [20], 0.104. Further, the z-score is 0.547 (inactive) in assay [8]; -0.136 (inactive) in assay [12]; -0.163 (inactive) in assay [13]; -0.617 (inactive) in [14]; 0.397 (inactive) in assay [16].

Turning to `C=CC[C@]1(C(=O)N2CCCCC2)N=C(c2ccc(OCCCO)cc2)O[C@H]1c1ccccc1CN=[N+]=[N-]`, the composite z-score in [1] was -0.25; in assay [2] it was 0.516; in assay [3] it was 0.238; in assay [4], 0.546; in assay [5], 1.42; in assay [6], 1.17. Moreover, the composite z-score in assay [7] is 1.24; in [9] it was 0.907; in [10], -0.0699; in assay [11], 1.54; in assay [15] it was 3.19; in [17] it was -0.013. In addition, the values for the composite z-score in assay [18], in [19] and in assay [20] were 0.562, 1.08 and -0.0512, respectively. Also, the z-score in assay [8] was -1.08 (inactive); in assay [12], -1.66 (inactive); in assay [13], -0.442 (inactive); in [14], -0.837 (inactive); in assay [16] it was 0.937 (inactive).

These data come from PubChem BioAssay.
